aSyn UTR act – Activators via SNCA 5'UTR binding, MLPCN. alpha-synuclein 5'UTR reporter, activators screen. activity score, % (tested at 7.5 µM), hits read low. 7.1% of 300,000 active; in the data active = activity score below about -60%
The depositor's hits bear a star. Only a sample is shown.

SMILES | aSyn UTR act
O=C(c1cccc([N+](=O)[O-])c1)n1nc(-c2ccccc2)nc1NCc1ccccc1 | -68.0*
COC(=O)Cn1c(=NC(=O)c2ccc(Cl)s2)sc2cc(F)ccc21 | -110.7*
O=C(Nc1cccc(O)c1)c1ccc([N+](=O)[O-])cc1Cl | -86.1*
CN(C)S(=O)(=O)c1ccc(C(=O)Nc2nnc(-c3ccc4c(c3)CCCC4)o2)cc1 | 69.0
O=C(Nc1ccc2c(c1)OCCO2)c1cccc(Br)c1 | -150.4*
NC(=O)C1CCN(Cc2ccc(OCc3ccccc3)cc2)CC1 | -95.0*
CCOC(=O)c1sc(NC(=S)NC(=O)c2ccccc2)nc1C | -216.3*
COc1ccc2nc(N3CCCCC3)c(C#N)cc2c1 | -110.1*
Cc1ccc(NC(=O)Nc2ccc3c(c2)CCC3)cc1 | -123.7*
COC(=O)c1sc(NC(=O)c2oc3ccccc3c2C)nc1C | -142.1*
NC(=O)c1ccsc1NC(=O)c1ccc(S(=O)(=O)N2CCCCC2)cc1 | -96.0*
COc1ccc2c(Cn3cnc4cc([N+](=O)[O-])ccc4c3=O)cc(=O)oc2c1 | 72.1
CC1CCN(c2nc3ccc(C(=O)NCCCN4CCCCC4)cc3s2)CC1 | -281.6*
CCN(CC)c1ccc(/C=C/c2cccc[n+]2C)c(OC)c1 | 59.1
COc1ccccc1-c1noc(-c2ccncc2)n1 | -73.9*
O=C(/C=C/c1ccco1)NC(=S)Nc1ccccn1 | -127.5*
CCc1cccc(NC(=O)Nc2ccc3c(c2)OCO3)c1 | -65.5*
O=C(c1cc(-c2cccc(Cl)c2)on1)N1CCCCCC1 | -174.8*
Cc1cc(C(=O)Nc2ccc(N3CCCC3)c(Cl)c2)ccc1[N+](=O)[O-] | -61.8*
O=C(NCCCN1CCOCC1)c1cc(-c2cccs2)on1 | -152.0*
COc1ccccc1C(=O)Nc1ccc(N2CCN(S(C)(=O)=O)CC2)cc1 | -75.6*
Cc1ccc(C)c(Nc2nc(N)c3ccccc3n2)c1 | -157.4*
CCN1CCN(Cc2ccc(OCc3ccccc3)cc2)CC1 | -77.3*
COc1ccc(NC(=O)c2cc3c([nH]c4ccccc43)c(C)n2)cc1 | -84.2*
COn1c(-c2ccc(Cl)cc2)nc2ccc(Cl)cc21 | -114.4*
SMILES | aSyn UTR act
Cc1ccc(Nc2nc3nonc3[nH]c2=O)cc1Cl | -72.1*
COc1cc(NC(=O)N2CCNC2=O)cc(C(=O)Nc2cccc(C(F)(F)F)c2)c1 | 67.6
Clc1ccc(-c2csc(N/N=C/c3ccco3)n2)cc1 | -156.1*
CC1CC1c1ccc(/C=C(\C#N)C(=O)Nc2ccc(Cl)cc2)o1 (stereo not given) | -327.9*
Cc1ccc2c(c1)C(O)(CC(=O)/C=C/C=C/c1ccccc1)C(=O)N2 (stereo not given) | -112.0*
O=c1oc(Nc2cccc(Cl)c2)nc2ccccc12 | -84.6*
CCn1ccc(C(=O)Nc2ccccc2SC)n1 | -174.8*
O=C(O)c1ccc(Cn2cnc3scc(-c4ccccc4)c3c2=O)cc1 | -142.4*
CC(=O)c1sc(NC(=O)c2cc(=O)c3ccccc3o2)nc1C | -81.2*
Cc1ccccc1/C=N\NC(=O)c1ccccc1-n1cccc1 | -65.4*
CC1CCN(C(=O)CSc2nnc(-c3cccs3)o2)CC1 | -79.3*
O=C(CSCCO)Nc1ccc(C2CCCCC2)cc1 | -127.0*
Cc1ccc(Nc2nc(C)c(CCC(C)C)c(=O)[nH]2)cc1 | -94.4*
COc1cccc(/C=N/Nc2nc(C)cc(=O)[nH]2)c1OC | -79.4*
Cc1cc2c(ccc3c2no[n+]3[O-])nn1 | -99.8*
CC(=O)Nc1cccc(-c2csc(Nc3ccc(C)cn3)n2)c1 | -65.9*
c1ccc2[nH]c(NN=C3CCCCCC3)nc2c1 | -113.7*
Cc1ccc(Cn2c(O)c(N=NC(=S)Nc3ccccc3F)c3cc(S(=O)(=O)N4CCOCC4)ccc32)cc1 | 66.2
O=C(Nc1ccc(Cl)cc1)c1ccc(OCC2CCCO2)cc1 (stereo not given) | -201.9*
O=C(CCCc1nc(-c2ccccc2Cl)no1)NC1CCCC1 | 98.8
O=C(/C=C/c1ccc([N+](=O)[O-])cc1)/C=C/c1ccco1 | -215.2*
O=C(CNC(=S)NC(=O)c1cccs1)c1ccccc1 | -74.3*
O=C(Cn1ncc(Cl)c(Cl)c1=O)N1CCOCC1 | -61.6*
COc1ccc(Cn2c(SCc3cc(C)ccc3C)nc3cc(OC)c(OC)cc3c2=N)cc1 | 54.8
O=C(NCCCN1CCOCC1)C(=O)N/N=C/c1c2ccccc2cc2ccccc12 | 66.7
SMILES | aSyn UTR act
O=C(NCCO)c1ccc(CSc2nc3ccccc3[nH]2)cc1 | -66.1*
CC(C)Oc1ccc(C(=O)Nc2ncn[nH]2)cc1 | -65.0*
Cc1cccc(NC(=O)Nc2ccc(Cl)cc2)n1 | -99.1*
Cn1c(=O)c(/C=C/c2ccccc2)nc2ccccc21 | -290.8*
COc1ccc(C(=O)/C=C/c2ccc(OC)cc2OC)c(O)c1 | -283.0*
CCc1ccc(C(=O)COC(=O)c2ccc(-c3nnc(-c4ccccc4)o3)cc2)cc1 | -161.2*
CC1CCCCN1C(=O)c1cc(-c2ccc(Cl)c(Cl)c2)on1 (stereo not given) | -221.7*
S=C(Nc1ccc2cn[nH]c2c1)Nc1ccccc1Cl | -166.2*
CCc1nnc(NC(=O)c2ncc(Cl)c(Cl)c2Cl)s1 | -61.7*
O=C(/C=C/c1ccc2c(c1)OCO2)c1ccccn1 | -140.3*

Assay outcomes as filed in PubChem.
